According to PubChem BioAssay AID485276 (Southern Research Specialized Biocontainment Screening …, 2010):
Entries with a potency or affinity are not part of this list. The source made the active and inactive calls. How the calls were made is not given here.

Assay: SV40 cytopathic effect inhibition and cytotoxicity, confirmation, BSC cells, set 3 (AID 485276)
Conditions: series mostly up to 200 µM

Structure (SMILES) | outcome
Oc1ccc(Cl)cc1Cc1cc(Cl)ccc1O | inactive
Oc1ccc(C2(c3ccc(O)cc3)CC2)cc1 | inactive
CC(C)(c1ccc(O)cc1)c1ccc(Cl)cc1 | inactive
CC(C)(c1ccccc1)n1nnc(-c2ccccc2)n1 | inactive
Oc1ccc(Oc2ccc(O)cc2)cc1 | inactive
Oc1c(Cl)cc(Cl)cc1Sc1cc(Cl)cc(Cl)c1O | inactive
